These results are taken from the supplement of paper PMC9262897, “Low-cost anti-mycobacterial drug discovery using engineered E. coli” (Nature Communications, 2022).

Molecules are shown by their SMILES. Counter-ions that a name gives are not always drawn. ± gives the standard deviation of the averaged measurements.

What all share (assay): growth (OD600 after 10 h); higher = more growth (less inhibition)
In experiment [1] the test system is E. coli TESEC Alr+ wild-type control. Conditions: compound 0.1 mM; raw OD600 reference: median of DMSO wells 0.241, cell-free background 0.041. The method, then: (§1)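 TESEC Mtb Alr E. coli, or the Alr+ wild-type control, in 384-well plates with Prestwick library compounds at 0.1 mM and 1% DMSO, across arabinose induction levels of 1E3 to 1E7 nM. Growth is read as OD600 after 10 h at 37 °C in triplicate biological replicates.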

Experiment [2] has as its system E. coli TESEC Mtb Alr. The settings on record: compound 0.1 mM. The procedure: as §1
Another experiment relates to E. coli TESEC Mtb Asd. Conditions: compound 0.1 mM. The method, then: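 TESEC E. coli strains in which the native enzyme is deleted and replaced by arabinose-inducible Mtb Asd, DapB, CysH or TrpD, each grown in its selective medium. Strains were screened against the Prestwick library at 0.1 mM and 1% DMSO in 384-well format at low and high arabinose induction. Growth is read as OD600 after 10 h in triplicate.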

In experiment [3] the test system is E. coli TESEC Alr+ wild-type control. The settings on record: compound 0.1 mM; raw OD600 reference: median of DMSO wells 0.49, cell-free background 0.052. The method, then:
(§2)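 TESEC Mtb Alr E. coli (ΔaraC ΔtolC ΔentC Δalr ΔdadX, arabinose-inducible Mtb Alr) or the Alr+ wild-type control strain, grown in defined M9-fructose medium without D-alanine in 96-well plates with Prestwick library compounds at 0.1 mM and 1% DMSO. Low Alr induction is 0.1 µM arabinose and high induction is 10 mM arabinose.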

The subject of experiment [4] is E. coli TESEC Mtb Alr. Conditions: compound 0.1 mM. The method, then:
as §2
The source holds these as a separate data set.

The mark [5] stands for this setting: arabinose 1000 nM, raw OD600 reference: median of DMSO wells 0.294, cell-free background 0.041.
[6] abbreviates: arabinose 10000 nM, raw OD600 reference: median of DMSO wells 0.264, cell-free background 0.041.
The mark [7] stands for this setting: arabinose 100000 nM, raw OD600 reference: median of DMSO wells 0.201, cell-free background 0.041.
Setting [8] is: arabinose 1000000 nM, raw OD600 reference: median of DMSO wells 0.193, cell-free background 0.041.
The mark [9] stands for this setting: arabinose 10000000 nM, raw OD600 reference: median of DMSO wells 0.146, cell-free background 0.041.
Setting [10] is: arabinose induction (level): High, raw OD600 reference: median of DMSO wells 0.331, cell-free background 0.041.
Setting [11] is: arabinose induction (level): Low, raw OD600 reference: median of DMSO wells 0.417, cell-free background 0.041.
[12] abbreviates: arabinose 100 nM, raw OD600 reference: median of DMSO wells 0.413, cell-free background 0.052.
Where [13] appears, read: arabinose 10000000 nM, raw OD600 reference: median of DMSO wells […], cell-free background 0.052.

In the case of `CCCCC[C@H](O)/C=C/[C@H]1[C@H](O)CC(=O)[C@@H]1CCCCCCC(=O)O` [Alprostadil], the growth stood at 0.215 ± 0.0055 in experiment [1]; 0.284 ± 0.0052 in the experiment on E. coli TESEC Mtb Alr [2] (setting [5]); 0.23 ± 0.0057 in the experiment with E. coli TESEC Mtb Alr [2] (setting [6]); 0.176 ± 0.0091 in the experiment on E. coli TESEC Mtb Alr [2] (setting [7]); 0.163 ± 0.0042 with E. coli TESEC Mtb Alr [2] (setting [8]); 0.126 ± 0.0061 with E. coli TESEC Mtb Alr [2] (setting [9]). Further, the growth in the experiment with E. coli TESEC Mtb Asd (setting [10]) turned out to be 0.243 ± 0.046; in the experiment with E. coli TESEC Mtb Asd (setting [11]), 0.279 ± 0.082; in experiment [3] it was 0.503 ± 0.07; with E. coli TESEC Mtb Alr [4] (setting [12]) it was 0.364 ± 0.018; in the experiment on E. coli TESEC Mtb Alr [4] (setting [13]) it was 0.299 ± 0.017.

For `CNCC(O)c1ccc(OC(=O)C(C)(C)C)c(OC(=O)C(C)(C)C)c1` (stereo unspecified) [Dipivefrin hydrochloride], the growth in experiment [1] is 0.171 ± 0.01; in the experiment on E. coli TESEC Mtb Alr [2] (setting [5]), 0.239 ± 0.018; with E. coli TESEC Mtb Alr [2] (setting [6]) it was 0.255 ± 0.011; in the experiment with E. coli TESEC Mtb Alr [2] (setting [7]), 0.164 ± 0.016; in the experiment on E. coli TESEC Mtb Alr [2] (setting [8]), 0.0939 ± 0.0013; in the experiment on E. coli TESEC Mtb Alr [2] (setting [9]), 0.142 ± 0.004. Also, the growth in the experiment with E. coli TESEC Mtb Asd (setting [10]) is 0.174 ± 0.029; in the experiment on E. coli TESEC Mtb Asd (setting [11]) it was 0.269 ± 0.048; in experiment [3], 0.394 ± 0.018; in the experiment on E. coli TESEC Mtb Alr [4] (setting [12]) it was 0.391 ± 0.022; in the experiment with E. coli TESEC Mtb Alr [4] (setting [13]), 0.19 ± 0.014.

For `OCCN1CCN(CCCN2c3ccccc3Sc3ccc(Cl)cc32)CC1` [Perphenazine], the growth in experiment [1] stood at 0.0416 ± 0.00046; in the experiment on E. coli TESEC Mtb Alr [2] (setting [5]) it was 0.0411 ± 0.00082; in the experiment on E. coli TESEC Mtb Alr [2] (setting [6]), 0.0422 ± 0.00061; with E. coli TESEC Mtb Alr [2] (setting [7]), 0.0431 ± 0.0021; with E. coli TESEC Mtb Alr [2] (setting [8]), 0.04167 ± 0.00035; with E. coli TESEC Mtb Alr [2] (setting [9]), 0.0462 ± 0.00053. The growth with E. coli TESEC Mtb Asd (setting [10]) is 0.0588 ± 0.0034; in the experiment on E. coli TESEC Mtb Asd (setting [11]) it was 0.0626 ± 0.0018; in experiment [3] it was 0.0523 ± 0.0019; in the experiment on E. coli TESEC Mtb Alr [4] (setting [12]), 0.285 ± 0.2; in the experiment with E. coli TESEC Mtb Alr [4] (setting [13]), 0.0538 ± 0.00074.

For `CC[C@H](C)[C@H](N)C1=N[C@H](C(=O)N[C@@H](CC(C)C)C(=O)N[C@H](CCC(=O)O)C(=O)N[C@H](C(=O)N[C@H]2CCCCNC(=O)[C@H](CC(N)=O)NC(=O)[C@@H](CC(=O)O)NC(=O)[C@H](Cc3cnc[nH]3)NC(=O)[C@@H](Cc3ccccc3)NC(=O)[C@H]([C@@H](C)CC)NC(=O)[C@@H](CCCN)NC2=O)[C@@H](C)CC)CS1` [Bacitracin], the growth worked out at 0.306 ± 0.0084 in experiment [1]; 0.324 ± 0.0095 with E. coli TESEC Mtb Alr [2] (setting [5]); 0.252 ± 0.0038 in the experiment with E. coli TESEC Mtb Alr [2] (setting [6]); 0.387 ± 0.0099 in the experiment with E. coli TESEC Mtb Alr [2] (setting [7]); 0.176 ± 0.0086 in the experiment with E. coli TESEC Mtb Alr [2] (setting [8]); 0.214 ± 0.013 with E. coli TESEC Mtb Alr [2] (setting [9]). The growth in the experiment with E. coli TESEC Mtb Asd (setting [10]) is 0.298 ± 0.05; with E. coli TESEC Mtb Asd (setting [11]), 0.269 ± 0.054; in experiment [3], 0.49 ± 0.073; in the experiment with E. coli TESEC Mtb Alr [4] (setting [12]), 0.421 ± 0.015; in the experiment with E. coli TESEC Mtb Alr [4] (setting [13]), 0.348 ± 0.028.

For `Cn1c(=O)c2c(ncn2CC(=O)O)n(C)c1=O` [Acefylline], the growth in experiment [1] stood at 0.248 ± 0.0081; in the experiment on E. coli TESEC Mtb Alr [2] (setting [5]), 0.307 ± 0.01; in the experiment with E. coli TESEC Mtb Alr [2] (setting [6]), 0.253 ± 0.0048; in the experiment on E. coli TESEC Mtb Alr [2] (setting [7]), 0.21 ± 0.0073; in the experiment with E. coli TESEC Mtb Alr [2] (setting [8]), 0.191 ± 0.0048; in the experiment with E. coli TESEC Mtb Alr [2] (setting [9]), 0.138 ± 0.0046. The growth in the experiment with E. coli TESEC Mtb Asd (setting [10]) amounted to 0.297 ± 0.04; in the experiment with E. coli TESEC Mtb Asd (setting [11]), 0.433 ± 0.014; in experiment [3] it was 0.457 ± 0.013; in the experiment with E. coli TESEC Mtb Alr [4] (setting [12]) it was 0.408 ± 0.007; in the experiment on E. coli TESEC Mtb Alr [4] (setting [13]) it was 0.347 ± 0.01.

For `CCN(CC)CC#CCOC(=O)C(O)(c1ccccc1)C1CCCCC1` (stereo unspecified) [Oxybutynin chloride], the growth is 0.148 ± 0.0035 in experiment [1]; 0.13 ± 0.067 in the experiment with E. coli TESEC Mtb Alr [2] (setting [5]); 0.167 ± 0.004 in the experiment with E. coli TESEC Mtb Alr [2] (setting [6]); 0.131 ± 0.072 in the experiment with E. coli TESEC Mtb Alr [2] (setting [7]); 0.0668 ± 0.00052 in the experiment on E. coli TESEC Mtb Alr [2] (setting [8]); 0.117 ± 0.0015 with E. coli TESEC Mtb Alr [2] (setting [9]). Moreover, the growth was 0.137 ± 0.017 in the experiment with E. coli TESEC Mtb Asd (setting [10]); 0.191 ± 0.033 in the experiment with E. coli TESEC Mtb Asd (setting [11]); 0.41 ± 0.043 in experiment [3]; 0.398 ± 0.031 with E. coli TESEC Mtb Alr [4] (setting [12]); 0.145 ± 0.025 in the experiment with E. coli TESEC Mtb Alr [4] (setting [13]).
